In PubChem BioAssay AID1159580 (chemical genetic matrix, 2015):
Hit rate of the full screen: of about 5,500 compounds, about 2,000 (36%) were called active. Roughly 18% stayed inconclusive and do not appear here. Rule as the data show it: active = normalized growth mostly below about 0.91 (no sharp cut-off); inconclusive = no clear call, values can overlap the other calls; inactive = mostly above about 0.92. Some of the results follow.

Experiment: chemical genetic growth profiling, strain panel (AID 1159580);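 also: tested at 20 µM; growth read once vehicle control cultures reached saturation at 30 °C; 1 = growth at the plate median or of vehicle wells; lower values mean less growth of the strain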
Details: S. cerevisiae deletion strains, growth OD

Measured: normalized growth

COc1cc(NS(C)(=O)=O)ccc1Nc1c2ccccc2nc2ccccc12
inactive: locus YAL040C, strain CLN3, stronger effect = lower value 0.985 | locus YCL061C, strain MRC1 (second series), stronger effect = lower value 0.981 | locus YDR363W, strain ESC2, stronger effect = lower value 0.916 | locus YER002W, strain NOP16, stronger effect = lower value 0.989 | locus YGR078C, strain PAC10, stronger effect = lower value 0.985 | locus YGR229C, strain SMI1, stronger effect = lower value 0.955 | locus YNL128W, strain TEP1, stronger effect = lower value 1.02 | locus YNL175C, strain NOP13, stronger effect = lower value 1 | locus YNL197C, strain WHI3, stronger effect = lower value 0.967 | locus YNL224C, strain SQS1, stronger effect = lower value 0.98 | locus YNL322C, strain KRE1, stronger effect = lower value 0.965 | locus YOR083W, strain WHI5 (second series), stronger effect = lower value 0.975 | locus YPL055C, strain LGE1, stronger effect = lower value 0.902

COc1cc(NS(C)(=O)=O)ccc1Cc1c2ccccc2nc2ccccc12
inactive: locus YAL026C, strain drs2, stronger effect = lower value 1 | locus YAL030W, strain snc1, stronger effect = lower value 0.971 | locus YBL061C, strain skt5, stronger effect = lower value 1.01 | locus YBR023C, strain chs3, stronger effect = lower value 0.988 | locus YBR171W, strain sec66, stronger effect = lower value 1.02 | locus YBR231C, strain swc5, stronger effect = lower value 0.969 | locus YBR279W, strain paf1, stronger effect = lower value 0.988 | locus YCL011C, strain gbp2, stronger effect = lower value 0.939 | locus YCL069W, strain vba3, stronger effect = lower value 1 | locus YCR088W, strain abp1, stronger effect = lower value 0.986 | locus YDL040C, strain nat1, stronger effect = lower value 0.994 | locus YDR001C, strain nth1, stronger effect = lower value 0.999 | locus YDR137W, strain rgp1, stronger effect = lower value 1.1 | locus YDR159W, strain sac3, stronger effect = lower value 0.947 | locus YDR195W, strain ref2 1.05 | locus YDR297W, strain sur2, stronger effect = lower value 0.96 | locus YDR334W, strain swr1, stronger effect = lower value 1.01 | locus YDR335W, strain msn5, stronger effect = lower value 0.993 | locus YDR392W, strain spt3, stronger effect = lower value 0.795 | locus YEL003W, strain gim4, stronger effect = lower value 0.966 | locus YEL037C, strain rad23, stronger effect = lower value 0.979 | locus YEL061C, strain CIN8 (second series), stronger effect = lower value 0.982 | locus YER015W, strain faa2, stronger effect = lower value 0.986 | locus YER111C, strain swi4, stronger effect = lower value 1.01 | locus YER155C, strain BEM2 (second series), stronger effect = lower value 0.885 | locus YGL167C, strain pmr1, stronger effect = lower value 1 | locus YGL173C, strain kem1, stronger effect = lower value 0.991 | locus YGL227W, strain vid30, stronger effect = lower value 0.994 | locus YGL240W, strain doc1, stronger effect = lower value 0.892 | locus YGL253W, strain hxk2, stronger effect = lower value 0.996 | locus YHR013C, strain ard1, stronger effect = lower value 0.874 | locus YHR027C, strain rpn1, stronger effect = lower value 0.978 | locus YHR030C, strain SLT2, stronger effect = lower value 0.974 | locus YHR079C, strain IRE1, stronger effect = lower value 0.946 | locus YHR142W, strain chs7, stronger effect = lower value 0.964 | locus YJL095W, strain BCK1 (second series), stronger effect = lower value 0.986 | locus YJL095W, strain BCK1, stronger effect = lower value 1 | locus YJL129C, strain trk1, stronger effect = lower value 0.933 | locus YJL154C, strain vps35, stronger effect = lower value 0.998 | locus YJL164C, strain tpk1, stronger effect = lower value 0.918 | locus YJL166W, strain qcr8, stronger effect = lower value 0.945 | locus YJR066W, strain TOR1, stronger effect = lower value 0.919 | locus YKL160W, strain elf1, stronger effect = lower value 0.985 | locus YKR026C, strain gcn3, stronger effect = lower value 0.998 | locus YKR091W, strain srl3, stronger effect = lower value 1 | locus YLL001W, strain dnm1, stronger effect = lower value 0.936 | locus YLL026W, stronger effect = lower value 0.977 | locus YLL041C, strain sdh2, stronger effect = lower value 0.99 | locus YLR113W, strain HOG1, stronger effect = lower value 0.971 | locus YLR258W, strain gsy2, stronger effect = lower value 0.969 | locus YLR262C, strain YPT6 (second series), stronger effect = lower value 1 | locus YLR342W, strain FKS1, stronger effect = lower value 0.927 | locus YLR357W, strain rsc2, stronger effect = lower value 0.987 | locus YLR370C, strain arc18, stronger effect = lower value 0.923 | locus YLR384C, strain iki3, stronger effect = lower value 0.994 | locus YML120C, strain ndi1, stronger effect = lower value 0.956 | locus YMR058W, strain fet3, stronger effect = lower value 0.949 | locus YMR125W, strain sto1, stronger effect = lower value 0.98 | locus YMR129W, stronger effect = lower value 0.984 | locus YMR205C, strain PFK2, stronger effect = lower value 0.947 | locus YMR231W, strain pep5, stronger effect = lower value 1 | locus YNL071W, strain lat1, stronger effect = lower value 0.987 | locus YNL183C, strain NPR1, stronger effect = lower value 0.952 | locus YNL209W, strain ssb2, stronger effect = lower value 0.986 | locus YNL248C, strain rpa49, stronger effect = lower value 0.945 | locus YNR049C, strain mso1, stronger effect = lower value 0.989 | locus YOR001W, strain rrp6, stronger effect = lower value 0.915 | locus YOR070C, strain gyp1, stronger effect = lower value 0.984 | locus YOR083W, strain WHI5, stronger effect = lower value 0.934 | locus YOR106W, strain vam3, stronger effect = lower value 0.926 | locus YOR231W, strain MKK1, stronger effect = lower value 1.01 | locus YOR265W, strain rbl2, stronger effect = lower value 0.985 | locus YOR270C, strain vph1, stronger effect = lower value 0.935 | locus YPL051W, strain arl3, stronger effect = lower value 0.992 | locus YPL078C, strain atp4, stronger effect = lower value 1.02 | locus YPL106C, strain sse1, stronger effect = lower value 1.02 | locus YPL240C, strain hsp82, stronger effect = lower value 0.991 | locus YPL256C, strain CLN2, stronger effect = lower value 0.944
active: locus YAL021C, strain ccr4, stronger effect = lower value 0.785 | locus YBR009C, strain hhf1, stronger effect = lower value 0.828 | locus YCL016C, strain dcc1, stronger effect = lower value 0.476 | locus YCL061C, strain MRC1, stronger effect = lower value 0.867 | locus YDL005C, strain med2, stronger effect = lower value 0.681 | locus YDR069C, strain doa4, stronger effect = lower value 0.842 | locus YER016W, strain bim1, stronger effect = lower value 0.909 | locus YFR010W, strain ubp6, stronger effect = lower value 0.877 | locus YJL092W, strain hpr5, stronger effect = lower value 0.712 | locus YJL115W, strain asf1, stronger effect = lower value 0.341 | locus YLR027C, strain aat2, stronger effect = lower value 0.916 | locus YLR221C, strain rsa3, stronger effect = lower value 0.899 | locus YLR320W, strain mms22, stronger effect = lower value 0.208 | locus YNL322C, strain KRE1 (second series), stronger effect = lower value 0.822 | locus YOR080W, strain dia2, stronger effect = lower value 0.494 | locus YOR290C, strain snf2, stronger effect = lower value 0.823
